Source: PubChem BioAssay AID1159580 (chemical genetic matrix, 2015)
In all, about 5,500 compounds went through this assay and about 2,000 (36%) were called active. Inconclusive results (about 18%) are left out. No stated cut-off is given here; in the data, active means normalized growth mostly below about 0.91 (no sharp cut-off); inconclusive means no clear call, values can overlap the other calls; inactive means mostly above about 0.92. The list shows a part of the results.

Assay: chemical genetic growth profiling, strain panel (AID 1159580);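 further: tested at 20 µM; growth read once vehicle control cultures reached saturation at 30 °C; 1 = growth at the plate median or of vehicle wells; lower values mean less growth of the strain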
Conditions: growth OD

Measured: normalized growth

CC1=C(C(C)O)C2=NC1C=c1[nH]c(c(C)c1C(C)O)=Cc1[nH]c(c(CCC(=O)O)c1C)C=c1[nH]c(c(C)c1CCC(=O)O)=C2 (stereo not drawn)
inactive: S. cerevisiae deletion strains, locus YJL187C, strain SWE1, active compounds read low 0.995 | S. cerevisiae deletion strains, locus YJR043C, strain POL32, active compounds read low 0.93 | S. cerevisiae deletion strains, locus YJR066W, strain TOR1, active compounds read low 1.02 | S. cerevisiae deletion strains, locus YKL009W, strain mrt4, active compounds read low 1.04 | S. cerevisiae deletion strains, locus YKL068W, active compounds read low 1.01 | S. cerevisiae deletion strains, locus YKL085W, strain MDH1 (second series), active compounds read low 1.02 | S. cerevisiae deletion strains, locus YKL085W, strain MDH1, active compounds read low 1.02 | S. cerevisiae deletion strains, locus YKL160W, strain elf1, active compounds read low 0.99 | S. cerevisiae deletion strains, locus YKL190W, strain CNB1, active compounds read low 1 | S. cerevisiae deletion strains, locus YKR001C, strain vps1, active compounds read low 1 | S. cerevisiae deletion strains, locus YKR026C, strain gcn3, active compounds read low 0.989 | S. cerevisiae deletion strains, locus YKR091W, strain srl3, active compounds read low 1 | S. cerevisiae deletion strains, locus YLL001W, strain dnm1, active compounds read low 0.988 | S. cerevisiae deletion strains, locus YLL026W, active compounds read low 0.992 | S. cerevisiae deletion strains, locus YLL041C, strain sdh2, active compounds read low 0.995 | S. cerevisiae deletion strains, locus YLR027C, strain aat2, active compounds read low 0.982 | S. cerevisiae deletion strains, locus YLR039C, strain RIC1, active compounds read low 1.04 | S. cerevisiae deletion strains, locus YLR058C, strain SHM2, active compounds read low 1 | S. cerevisiae deletion strains, locus YLR102C, strain apc9, active compounds read low 1.02 | S. cerevisiae deletion strains, locus YLR221C, strain rsa3, active compounds read low 0.967 | S. cerevisiae deletion strains, locus YLR258W, strain gsy2, active compounds read low 0.996 | S. cerevisiae deletion strains, locus YLR262C, strain YPT6 (second series), active compounds read low 1.06 | S. cerevisiae deletion strains, locus YLR262C, strain YPT6, active compounds read low 1.01 | S. cerevisiae deletion strains, locus YLR268W, strain sec22, active compounds read low 1.01 | S. cerevisiae deletion strains, locus YLR320W, strain mms22, active compounds read low 0.938 | S. cerevisiae deletion strains, locus YLR330W, strain CHS5, active compounds read low 1.01 | S. cerevisiae deletion strains, locus YLR342W, strain FKS1 (second series), active compounds read low 0.995 | S. cerevisiae deletion strains, locus YLR342W, strain FKS1, active compounds read low 0.987 | S. cerevisiae deletion strains, locus YLR357W, strain rsc2, active compounds read low 0.923 | S. cerevisiae deletion strains, locus YLR370C, strain arc18, active compounds read low 0.988 | S. cerevisiae deletion strains, locus YLR371W, strain rom2, active compounds read low 1.02 | S. cerevisiae deletion strains, locus YLR384C, strain iki3, active compounds read low 0.99 | S. cerevisiae deletion strains, locus YLR418C, strain cdc73, active compounds read low 0.937 | S. cerevisiae deletion strains, locus YML016C, strain PPZ1, active compounds read low 1.01 | S. cerevisiae deletion strains, locus YML032C, strain rad52, active compounds read low 1 | S. cerevisiae deletion strains, locus YML120C, strain ndi1, active compounds read low 1 | S. cerevisiae deletion strains, locus YML124C, strain tub3, active compounds read low 1.02 | S. cerevisiae deletion strains, locus YMR058W, strain fet3, active compounds read low 0.943 | S. cerevisiae deletion strains, locus YMR078C, strain ctf18, active compounds read low 1.03 | S. cerevisiae deletion strains, locus YMR125W, strain sto1, active compounds read low 1 | S. cerevisiae deletion strains, locus YMR129W, active compounds read low 0.986 | S. cerevisiae deletion strains, locus YMR205C, strain PFK2, active compounds read low 0.943 | S. cerevisiae deletion strains, locus YMR223W, strain ubp8, active compounds read low 0.976 | S. cerevisiae deletion strains, locus YMR231W, strain pep5, active compounds read low 0.98 | S. cerevisiae deletion strains, locus YMR307W, strain GAS1, active compounds read low 0.82 | S. cerevisiae deletion strains, locus YNL067W, strain RPL9B, active compounds read low 0.996 | S. cerevisiae deletion strains, locus YNL071W, strain lat1, active compounds read low 0.963 | S. cerevisiae deletion strains, locus YNL183C, strain NPR1, active compounds read low 1.02 | S. cerevisiae deletion strains, locus YNL209W, strain ssb2, active compounds read low 0.999 | S. cerevisiae deletion strains, locus YNL233W, strain BNI4, active compounds read low 0.994 | S. cerevisiae deletion strains, locus YNL248C, strain rpa49, active compounds read low 0.971 | S. cerevisiae deletion strains, locus YNL250W, strain rad50, active compounds read low 1.03 | S. cerevisiae deletion strains, locus YNL271C, strain bni1, active compounds read low 1.01 | S. cerevisiae deletion strains, locus YNL298W, strain CLA4, active compounds read low 1.02 | S. cerevisiae deletion strains, locus YNL307C, strain MCK1, active compounds read low 1.02 | S. cerevisiae deletion strains, locus YNL322C, strain KRE1 (second series), active compounds read low 0.99 | S. cerevisiae deletion strains, locus YNR049C, strain mso1, active compounds read low 0.998 | S. cerevisiae deletion strains, locus YNR052C, strain pop2, active compounds read low 1.02 | S. cerevisiae deletion strains, locus YOL012C, strain htz1 0.754 | S. cerevisiae deletion strains, locus YOL147C, strain pex11, active compounds read low 1.01 | S. cerevisiae deletion strains, locus YOR001W, strain rrp6, active compounds read low 1 | S. cerevisiae deletion strains, locus YOR061W, strain CKA2, active compounds read low 1.01 | S. cerevisiae deletion strains, locus YOR069W, strain VPS5, active compounds read low 1.01 | S. cerevisiae deletion strains, locus YOR070C, strain gyp1, active compounds read low 0.989 | S. cerevisiae deletion strains, locus YOR080W, strain dia2, active compounds read low 0.987 | S. cerevisiae deletion strains, locus YOR083W, strain WHI5, active compounds read low 0.986 | S. cerevisiae deletion strains, locus YOR106W, strain vam3, active compounds read low 0.94 | S. cerevisiae deletion strains, locus YOR136W, strain idh2, active compounds read low 1.01 | S. cerevisiae deletion strains, locus YOR144C, strain elg1, active compounds read low 1.02 | S. cerevisiae deletion strains, locus YOR184W, strain ser1, active compounds read low 0.972 | S. cerevisiae deletion strains, locus YOR231W, strain MKK1, active compounds read low 1.13 | S. cerevisiae deletion strains, locus YOR265W, strain rbl2, active compounds read low 0.995 | S. cerevisiae deletion strains, locus YOR270C, strain vph1, active compounds read low 0.915 | S. cerevisiae deletion strains, locus YOR290C, strain snf2, active compounds read low 0.984 | S. cerevisiae deletion strains, locus YOR316C, strain cot1, active compounds read low 1.02 | S. cerevisiae deletion strains, locus YPL051W, strain arl3, active compounds read low 0.984 | S. cerevisiae deletion strains, locus YPL055C, strain LGE1, active compounds read low 0.973 | S. cerevisiae deletion strains, locus YPL078C, strain atp4, active compounds read low 0.996 | S. cerevisiae deletion strains, locus YPL106C, strain sse1, active compounds read low 0.93 | S. cerevisiae deletion strains, locus YPL240C, strain hsp82, active compounds read low 0.996 | S. cerevisiae deletion strains, locus YPL256C, strain CLN2, active compounds read low 1.07 | S. cerevisiae deletion strains, locus YPR119W, strain clb2, active compounds read low 1.02 | S. cerevisiae deletion strains, locus YPR141C, strain kar3, active compounds read low 1.05 | S. cerevisiae deletion strains, locus YPR163C, strain tif3, active compounds read low 1.01 | S. cerevisiae deletion strains, locus YPR167C, strain met16, active compounds read low 1 | S. cerevisiae deletion strains, strain wtn01, active compounds read low 0.981 | S. cerevisiae strains, strain wild type, active compounds read low 0.968
active: S. cerevisiae deletion strains, locus YLR113W, strain HOG1, active compounds read low 1.19 [resistant]
